Laboratory results as given in PubChem BioAssay (NCATS).
Records with an inconclusive call do not appear. Entries that show only a call come without a potency. Calls of active or inactive are those of the source. Calls come from the whole dose curve; as a rule, active = well fitted inhibition curve with a large enough effect; inconclusive = small, poorly fitted or top-dose-only effect, or effect the other way; inactive = flat fitted curve, though single readings scatter.

The compounds below were run against ATP-dependent 6-phosphofructokinase (Trypanosoma brucei brucei) (UniProt O15648) (assay: qHTS Assay to Find Inhibitors of T. brucei phosphofructokinase: hit validation (AID 492961;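 note: luminescence reports ADP formed as PFK phosphorylates fructose-6-phosphate with ATP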)). Conditions: T. brucei PFK, ADP-Glo luminescence; series mostly up to 51.4 µM.
Sequence of ATP-dependent 6-phosphofructokinase (Trypanosoma brucei brucei) (O15648 whole entry, looked up): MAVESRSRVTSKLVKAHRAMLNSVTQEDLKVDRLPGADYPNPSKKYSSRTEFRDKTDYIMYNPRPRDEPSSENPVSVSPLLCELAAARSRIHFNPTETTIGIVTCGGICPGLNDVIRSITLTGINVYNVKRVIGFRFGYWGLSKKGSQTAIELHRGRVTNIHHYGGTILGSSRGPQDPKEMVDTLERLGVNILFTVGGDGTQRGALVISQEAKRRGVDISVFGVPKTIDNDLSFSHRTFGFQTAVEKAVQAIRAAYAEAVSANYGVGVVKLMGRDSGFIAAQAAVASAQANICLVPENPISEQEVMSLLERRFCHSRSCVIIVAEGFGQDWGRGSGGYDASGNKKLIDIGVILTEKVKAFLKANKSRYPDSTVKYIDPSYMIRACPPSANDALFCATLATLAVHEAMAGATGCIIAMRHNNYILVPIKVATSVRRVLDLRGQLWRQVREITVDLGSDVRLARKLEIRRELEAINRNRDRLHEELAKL
Summary of the method: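 Inhibition of parasite PFK is measured as reduced ADP formation, quantified via luciferase after ATP depletion. Assay used 0.1 mM ATP, 0.5 mM F6P, 1.25 nM enzyme, 45 min incubation.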
With CC(C)(O)C(Cl)(Cl)Cl the Potency was “inactive”. CC[n+]1c(-c2ccccc2)c2cc(N)ccc2c2ccc(N)cc21 was tested, and the Potency was “inactive”. With CN1C(=O)[C@@H](NC(=O)c2cc3ccccc3[nH]2)N=C(c2ccccc2)c2ccccc21 the Potency was “inactive”. With CCS(=O)(=O)C(C)(C)S(=O)(=O)CC the Potency was “inactive”. In the case of CCC(=O)O[C@H]1CC[C@H]2[C@@H]3CCC4=CC(=O)CC[C@]4(C)[C@H]3CC[C@]12C, the Potency is reported as “inactive”. With C[C@]12C=CC(=O)C=C1CC[C@@H]1[C@@H]2CC[C@@]2(C)[C@H]1CC[C@]2(C)O the Potency was “inactive”. In the case of CC(C)NCC(O)c1ccc(N)c(C#N)c1 (centres undefined), the Potency is reported as “inactive”. In the case of CNC(=O)NC(O)C(Cl)(Cl)Cl (centres undefined), the Potency is reported as “inactive”. In the case of CN1C(=O)CN=C(c2ccccc2)c2cc([N+](=O)[O-])ccc21, the Potency is reported as “inactive”. For c1cc2c(c(N3CCNCC3)c1)OCCO2, the Potency was “inactive”. With C#C[C@]1(O)CC[C@H]2[C@@H]3CCC4=CC(=O)CCC4=C3C=C[C@@]21CC the Potency was “inactive”. C=CCOC(Cn1ccnc1)c1ccc(Cl)cc1Cl (centres undefined) was tested, and the Potency was “inactive”. For C[C@]12CC[C@H]3[C@@H](CC=C4C[C@@H](O)CC[C@@]43C)[C@@H]1CC[C@@H]2O, the Potency was “inactive”. With CC(C)[N+](C)(CCC(C(N)=O)(c1ccccc1)c1ccccc1)C(C)C the Potency was “inactive”. NCc1cccnc1 was tested, and the Potency was “inactive”. With Cc1ccc(N=CN(C)C=Nc2ccc(C)cc2C)c(C)c1 the Potency was “inactive”. For O=C(CCCN1CCC(n2c(=O)[nH]c3ccccc32)CC1)c1ccc(F)cc1, the Potency was “inactive”. For O=C1NCN(c2ccccc2)C12CCN(CCCOc1ccc(F)cc1)CC2, the Potency was “inactive”. With CCCCCCCCCCCC[N+](C)(C)CCOc1ccccc1 the Potency was “inactive”.
